Measured values: the supplement of paper PMC11732987, “Enantioselective OTUD7B fragment discovery through chemoproteomics screening and high-throughput optimisation” (Communications Chemistry, 2025)

Key:
Assay in all cases: log2 ratio of Biotin-Ahx-Ub-VS probe labelling (fragment/DMSO); higher = less target engagement (more negative = stronger competition), active = hit call of the paper (q ≤ 0.05, log2 ratio ≤ -1)
Settings in all cases: compound concentration: 200 uM; treatment time: 3 h
USP34 = USP34 (UniProt Q70CQ2)
In short: (§1)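 HEK293T lysate, 495 µg per sample in Tris/CHAPS/IGEPAL buffer with protease inhibitors, was treated in triplicate with fragment at 200 µM or vehicle for 3 h and then with Biotin-Ahx-Ub-VS at 0.5 µM final for 1 h. Labelled DUBs were NeutrAvidin-enriched, digested with LysC and trypsin, and run by diaPASEF LC-MS/MS. Spectronaut label-free quantities were global-median-normalised, and values are average log2 fragment/vehicle ratios by unpaired t-test on proteins with ≥2 unique peptides.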

USP36 = target: T1, USP36 (UniProt Q9P275)
T1 sequence (whole entry): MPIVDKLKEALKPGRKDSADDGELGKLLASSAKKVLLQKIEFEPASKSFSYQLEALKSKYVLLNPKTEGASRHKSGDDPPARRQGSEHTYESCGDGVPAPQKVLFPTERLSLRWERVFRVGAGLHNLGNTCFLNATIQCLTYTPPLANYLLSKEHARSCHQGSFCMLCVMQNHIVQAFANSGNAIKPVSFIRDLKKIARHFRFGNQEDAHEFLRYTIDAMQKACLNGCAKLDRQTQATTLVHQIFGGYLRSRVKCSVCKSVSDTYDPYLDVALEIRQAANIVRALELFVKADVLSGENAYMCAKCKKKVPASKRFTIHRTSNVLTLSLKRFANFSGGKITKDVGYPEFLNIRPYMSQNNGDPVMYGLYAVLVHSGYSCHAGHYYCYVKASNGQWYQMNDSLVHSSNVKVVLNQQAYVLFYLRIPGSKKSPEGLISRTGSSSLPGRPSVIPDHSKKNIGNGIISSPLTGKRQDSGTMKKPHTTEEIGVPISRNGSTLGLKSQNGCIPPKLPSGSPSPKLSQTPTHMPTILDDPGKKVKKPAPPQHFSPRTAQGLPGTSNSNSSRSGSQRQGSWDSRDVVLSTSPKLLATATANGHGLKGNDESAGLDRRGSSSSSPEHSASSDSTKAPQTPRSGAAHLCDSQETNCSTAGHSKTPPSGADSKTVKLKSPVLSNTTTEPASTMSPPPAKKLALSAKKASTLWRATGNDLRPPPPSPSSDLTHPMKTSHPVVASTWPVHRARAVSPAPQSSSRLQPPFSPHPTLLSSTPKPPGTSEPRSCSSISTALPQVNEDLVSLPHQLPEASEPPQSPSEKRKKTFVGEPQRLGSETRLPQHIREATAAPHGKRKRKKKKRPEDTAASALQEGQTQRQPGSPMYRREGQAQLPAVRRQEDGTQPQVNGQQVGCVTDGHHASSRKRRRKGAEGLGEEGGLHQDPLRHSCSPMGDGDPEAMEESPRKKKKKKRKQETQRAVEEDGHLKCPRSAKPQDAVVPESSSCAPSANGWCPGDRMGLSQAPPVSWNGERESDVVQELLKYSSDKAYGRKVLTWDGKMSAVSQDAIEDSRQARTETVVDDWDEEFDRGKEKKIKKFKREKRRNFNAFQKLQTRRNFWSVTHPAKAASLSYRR
In short: as §1

USP38 = target: T2, USP38 (UniProt Q8NB14)
T2 sequence (whole entry): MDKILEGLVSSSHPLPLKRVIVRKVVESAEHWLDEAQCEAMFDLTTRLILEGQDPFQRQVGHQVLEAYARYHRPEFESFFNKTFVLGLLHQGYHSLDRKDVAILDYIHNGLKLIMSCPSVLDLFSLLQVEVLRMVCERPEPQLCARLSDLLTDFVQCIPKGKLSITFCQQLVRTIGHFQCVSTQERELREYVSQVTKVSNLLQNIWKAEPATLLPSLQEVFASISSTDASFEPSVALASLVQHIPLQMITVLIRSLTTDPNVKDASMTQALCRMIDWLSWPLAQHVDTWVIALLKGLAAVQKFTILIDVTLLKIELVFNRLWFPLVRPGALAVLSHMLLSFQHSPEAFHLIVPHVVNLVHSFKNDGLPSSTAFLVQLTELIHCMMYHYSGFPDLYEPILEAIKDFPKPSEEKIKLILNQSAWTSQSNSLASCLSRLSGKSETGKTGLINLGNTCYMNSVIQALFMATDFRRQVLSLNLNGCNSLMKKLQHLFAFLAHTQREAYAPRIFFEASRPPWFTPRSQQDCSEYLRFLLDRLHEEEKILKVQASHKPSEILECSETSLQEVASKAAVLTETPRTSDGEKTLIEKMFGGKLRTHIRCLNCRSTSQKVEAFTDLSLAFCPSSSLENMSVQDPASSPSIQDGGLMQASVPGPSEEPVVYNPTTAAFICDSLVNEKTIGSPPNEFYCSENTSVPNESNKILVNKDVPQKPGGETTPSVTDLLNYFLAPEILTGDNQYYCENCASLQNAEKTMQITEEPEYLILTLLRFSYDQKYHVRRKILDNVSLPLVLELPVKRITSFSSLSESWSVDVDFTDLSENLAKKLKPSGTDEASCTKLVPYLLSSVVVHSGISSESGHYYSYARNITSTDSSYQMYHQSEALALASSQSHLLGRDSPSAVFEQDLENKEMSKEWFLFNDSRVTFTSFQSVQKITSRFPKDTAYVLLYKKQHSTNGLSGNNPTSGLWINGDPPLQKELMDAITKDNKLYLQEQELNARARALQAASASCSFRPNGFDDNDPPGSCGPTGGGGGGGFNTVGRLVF
In short: as §1

USP39 = target: T3, USP39 (UniProt Q53GS9)
T3 sequence (whole entry): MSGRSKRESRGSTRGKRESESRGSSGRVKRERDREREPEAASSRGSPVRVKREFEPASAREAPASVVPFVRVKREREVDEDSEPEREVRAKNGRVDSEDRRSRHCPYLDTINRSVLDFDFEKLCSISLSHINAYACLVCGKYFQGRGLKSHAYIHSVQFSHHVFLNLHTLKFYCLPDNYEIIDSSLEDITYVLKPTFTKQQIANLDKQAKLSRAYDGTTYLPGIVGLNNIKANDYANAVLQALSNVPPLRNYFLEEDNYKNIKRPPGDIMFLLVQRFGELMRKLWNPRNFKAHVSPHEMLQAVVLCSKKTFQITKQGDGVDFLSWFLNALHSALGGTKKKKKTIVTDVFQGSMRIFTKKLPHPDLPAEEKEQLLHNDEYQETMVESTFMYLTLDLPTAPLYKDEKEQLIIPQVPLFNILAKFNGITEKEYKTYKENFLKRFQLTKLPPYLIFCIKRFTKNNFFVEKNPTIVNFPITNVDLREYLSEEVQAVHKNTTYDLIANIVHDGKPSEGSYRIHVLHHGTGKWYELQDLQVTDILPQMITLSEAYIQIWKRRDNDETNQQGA
In short: as §1

USP4 = target: T4, USP4 (UniProt Q13107)
T4 sequence (whole entry): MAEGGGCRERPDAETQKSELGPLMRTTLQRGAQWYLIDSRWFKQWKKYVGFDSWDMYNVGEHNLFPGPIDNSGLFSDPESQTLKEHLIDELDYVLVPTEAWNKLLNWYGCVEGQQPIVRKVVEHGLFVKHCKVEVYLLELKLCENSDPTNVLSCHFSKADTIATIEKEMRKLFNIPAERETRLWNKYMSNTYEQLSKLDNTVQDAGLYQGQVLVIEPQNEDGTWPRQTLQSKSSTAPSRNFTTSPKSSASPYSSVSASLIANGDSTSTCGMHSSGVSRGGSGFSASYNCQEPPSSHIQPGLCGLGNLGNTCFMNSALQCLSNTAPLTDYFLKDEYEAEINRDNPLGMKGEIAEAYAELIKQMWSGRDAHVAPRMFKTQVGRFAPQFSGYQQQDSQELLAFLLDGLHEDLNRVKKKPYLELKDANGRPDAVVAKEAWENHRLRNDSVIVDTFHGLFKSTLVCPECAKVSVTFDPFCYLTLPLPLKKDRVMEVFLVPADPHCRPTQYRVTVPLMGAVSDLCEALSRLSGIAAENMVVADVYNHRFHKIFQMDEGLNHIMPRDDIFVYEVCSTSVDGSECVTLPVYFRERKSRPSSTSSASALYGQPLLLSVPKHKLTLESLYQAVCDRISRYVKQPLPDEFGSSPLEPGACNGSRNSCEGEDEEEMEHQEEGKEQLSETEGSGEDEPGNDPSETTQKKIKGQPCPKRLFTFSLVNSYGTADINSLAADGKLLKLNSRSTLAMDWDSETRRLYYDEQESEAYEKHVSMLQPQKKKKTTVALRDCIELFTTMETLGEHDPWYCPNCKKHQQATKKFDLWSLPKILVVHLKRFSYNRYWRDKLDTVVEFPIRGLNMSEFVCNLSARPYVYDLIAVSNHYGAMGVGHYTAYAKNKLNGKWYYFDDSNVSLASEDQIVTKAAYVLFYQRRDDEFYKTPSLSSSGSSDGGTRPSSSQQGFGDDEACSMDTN
In short: as §1

Measured: log2 ratio of Biotin-Ahx-Ub-VS probe labelling

USP34, sequence (Q70CQ2 whole entry, the tested form may be a part): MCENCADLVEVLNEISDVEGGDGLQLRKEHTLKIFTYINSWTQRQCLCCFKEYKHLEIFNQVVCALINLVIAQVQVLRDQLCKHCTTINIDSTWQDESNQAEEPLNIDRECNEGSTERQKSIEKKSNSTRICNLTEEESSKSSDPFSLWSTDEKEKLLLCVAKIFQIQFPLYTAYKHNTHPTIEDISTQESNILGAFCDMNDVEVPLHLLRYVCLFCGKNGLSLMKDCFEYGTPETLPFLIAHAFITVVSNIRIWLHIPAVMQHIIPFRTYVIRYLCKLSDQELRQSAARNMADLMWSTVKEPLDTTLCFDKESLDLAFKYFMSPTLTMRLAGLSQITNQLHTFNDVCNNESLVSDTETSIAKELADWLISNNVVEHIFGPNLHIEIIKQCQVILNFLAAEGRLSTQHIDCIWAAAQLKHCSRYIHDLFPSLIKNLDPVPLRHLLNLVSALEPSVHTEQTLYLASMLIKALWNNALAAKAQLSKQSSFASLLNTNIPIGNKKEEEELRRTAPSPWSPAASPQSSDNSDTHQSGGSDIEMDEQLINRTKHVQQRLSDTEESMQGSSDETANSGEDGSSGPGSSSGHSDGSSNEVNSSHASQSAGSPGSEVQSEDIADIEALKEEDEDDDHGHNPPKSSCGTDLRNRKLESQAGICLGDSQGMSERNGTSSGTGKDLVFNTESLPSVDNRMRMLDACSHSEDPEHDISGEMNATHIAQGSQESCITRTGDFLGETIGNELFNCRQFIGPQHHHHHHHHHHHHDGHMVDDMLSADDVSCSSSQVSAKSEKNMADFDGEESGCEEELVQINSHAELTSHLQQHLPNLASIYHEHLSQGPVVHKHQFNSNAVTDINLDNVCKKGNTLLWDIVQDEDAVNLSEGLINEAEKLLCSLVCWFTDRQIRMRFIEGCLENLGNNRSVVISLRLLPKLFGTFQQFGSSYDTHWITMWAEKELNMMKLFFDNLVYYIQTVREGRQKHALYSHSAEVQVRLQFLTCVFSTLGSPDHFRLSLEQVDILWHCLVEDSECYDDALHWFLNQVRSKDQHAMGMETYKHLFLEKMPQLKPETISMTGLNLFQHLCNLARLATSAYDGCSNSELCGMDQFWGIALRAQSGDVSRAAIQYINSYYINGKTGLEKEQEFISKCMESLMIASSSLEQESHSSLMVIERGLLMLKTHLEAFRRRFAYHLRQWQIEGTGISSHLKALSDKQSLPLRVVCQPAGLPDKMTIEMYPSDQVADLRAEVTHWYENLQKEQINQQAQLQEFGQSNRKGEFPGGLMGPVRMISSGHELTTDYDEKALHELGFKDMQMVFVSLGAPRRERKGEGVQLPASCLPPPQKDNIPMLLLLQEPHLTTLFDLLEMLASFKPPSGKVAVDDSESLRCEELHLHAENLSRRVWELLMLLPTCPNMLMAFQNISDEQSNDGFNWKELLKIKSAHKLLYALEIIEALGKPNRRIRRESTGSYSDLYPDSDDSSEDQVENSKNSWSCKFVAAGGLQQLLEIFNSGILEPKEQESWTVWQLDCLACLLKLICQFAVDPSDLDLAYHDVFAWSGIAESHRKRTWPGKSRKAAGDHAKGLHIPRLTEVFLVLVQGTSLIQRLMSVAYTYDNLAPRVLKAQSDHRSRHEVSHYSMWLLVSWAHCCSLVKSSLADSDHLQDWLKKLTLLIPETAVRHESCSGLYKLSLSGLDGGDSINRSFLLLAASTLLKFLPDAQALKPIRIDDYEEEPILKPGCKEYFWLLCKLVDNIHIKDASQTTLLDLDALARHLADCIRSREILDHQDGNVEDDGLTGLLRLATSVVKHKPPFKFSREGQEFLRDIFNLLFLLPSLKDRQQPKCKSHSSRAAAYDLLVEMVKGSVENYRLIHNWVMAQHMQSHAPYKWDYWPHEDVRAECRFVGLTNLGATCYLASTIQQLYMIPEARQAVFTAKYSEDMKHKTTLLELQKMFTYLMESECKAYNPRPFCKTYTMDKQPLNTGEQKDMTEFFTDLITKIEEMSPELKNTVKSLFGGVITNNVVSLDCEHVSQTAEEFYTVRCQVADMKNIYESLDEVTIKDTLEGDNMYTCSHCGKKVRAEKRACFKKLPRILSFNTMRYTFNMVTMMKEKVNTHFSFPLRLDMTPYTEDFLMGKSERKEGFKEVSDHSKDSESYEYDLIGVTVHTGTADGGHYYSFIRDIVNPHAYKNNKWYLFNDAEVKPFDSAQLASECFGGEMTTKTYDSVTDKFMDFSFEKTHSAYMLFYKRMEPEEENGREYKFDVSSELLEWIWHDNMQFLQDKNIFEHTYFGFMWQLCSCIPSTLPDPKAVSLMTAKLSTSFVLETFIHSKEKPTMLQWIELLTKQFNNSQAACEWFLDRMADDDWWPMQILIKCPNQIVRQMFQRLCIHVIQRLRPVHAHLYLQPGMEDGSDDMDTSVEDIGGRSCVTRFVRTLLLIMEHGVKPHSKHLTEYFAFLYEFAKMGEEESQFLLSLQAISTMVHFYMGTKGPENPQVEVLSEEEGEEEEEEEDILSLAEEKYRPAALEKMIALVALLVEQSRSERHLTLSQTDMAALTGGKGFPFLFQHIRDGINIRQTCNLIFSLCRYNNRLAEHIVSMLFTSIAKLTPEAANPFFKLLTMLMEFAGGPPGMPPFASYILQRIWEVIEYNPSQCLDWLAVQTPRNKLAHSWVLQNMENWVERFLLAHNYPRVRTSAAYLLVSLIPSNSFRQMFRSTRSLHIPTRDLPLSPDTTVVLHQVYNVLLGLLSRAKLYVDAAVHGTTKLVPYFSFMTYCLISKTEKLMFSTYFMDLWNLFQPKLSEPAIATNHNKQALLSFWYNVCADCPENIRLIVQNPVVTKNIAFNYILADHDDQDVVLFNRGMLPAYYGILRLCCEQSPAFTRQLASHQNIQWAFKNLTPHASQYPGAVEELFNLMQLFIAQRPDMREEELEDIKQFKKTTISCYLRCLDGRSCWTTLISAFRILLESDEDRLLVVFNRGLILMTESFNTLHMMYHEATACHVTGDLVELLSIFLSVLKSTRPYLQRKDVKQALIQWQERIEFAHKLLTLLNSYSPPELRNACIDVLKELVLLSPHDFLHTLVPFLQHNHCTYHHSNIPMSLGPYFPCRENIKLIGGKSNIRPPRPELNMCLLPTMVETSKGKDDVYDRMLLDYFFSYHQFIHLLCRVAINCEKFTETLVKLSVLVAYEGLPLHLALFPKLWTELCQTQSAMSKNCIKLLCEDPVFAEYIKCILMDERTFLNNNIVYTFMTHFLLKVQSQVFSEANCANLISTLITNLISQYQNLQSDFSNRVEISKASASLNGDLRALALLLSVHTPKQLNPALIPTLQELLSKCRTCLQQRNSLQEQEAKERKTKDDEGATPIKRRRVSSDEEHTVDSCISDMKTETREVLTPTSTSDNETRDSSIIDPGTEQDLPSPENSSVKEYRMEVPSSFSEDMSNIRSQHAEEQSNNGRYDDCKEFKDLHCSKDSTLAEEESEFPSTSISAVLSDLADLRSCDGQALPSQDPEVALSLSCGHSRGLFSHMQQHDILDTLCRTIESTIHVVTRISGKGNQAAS

Cc1nc(CN2CCCN(C(=O)CCl)CC2)no1.Cl
inactive: USP34 0.0178 | USP36 -0.0476 | USP38 0.0657 | USP39 -0.161 | USP4 0.31
